NCOA1 inh: SRC1 coactivator transcriptional activity inhibitors, primary screen, cell-based, luminescence; Nuclear receptor coactivator 1 (Homo sapiens), Q15788; actives 0.12% (n = 360,000); AID 588354, 2011; inhibition, % at 3.6 µM; HEK293 GAL4-SRC1 luciferase reporter;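 active = inhibition above the campaign mean plus 3 SD, with each screening campaign given its own cutoff, cut at about 60% in these data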;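 note: 0% = DMSO treated cells and 100% = gossypol at 36 µM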
NCOA2 inhibitor: inhibition of GAL4-SRC2 driven luciferase reporter, primary screen, SRC2 inhibitor project, cell-based, luminescence. Nuclear receptor coactivator 2 (Homo sapiens), Q15596. HEK293 GAL4-SRC2 luciferase reporter. inhibition, % at 9 µM. actives 0.17% (n = 370,000). AID 651957, 2012;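 active = inhibition above the mean inhibition of all tested compounds plus 3 SD, set per campaign, cut at about 52% in these data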;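 note: 0% = DMSO treated cells and 100% = cells given Gossypol at 36 µM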
Efflux pump mplx: inhibitors of Candida efflux pumps in yeast, primary screen, S. cerevisiae, Nile Red, multiplex; actives 0.44% (n = 330,000); inhibition, % at 10 µM; S. cerevisiae Candida pump triplex;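 active = plate passing quality check with inhibition over a set limit, or well fluorescence over plate mean plus 4 SD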;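 note: Nile Red retained in pooled yeast measured as flow cytometry median fluorescence; 0% = buffer negative control and 100% = Enniatin B positive control; higher means more Nile Red kept so more efflux inhibition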
NR2F2 inh: NR2F2 transcriptional activity inhibitors, primary screen, cell-based, luciferase reporter, HEK293T, luminescence; HEK293T NGFI-A luciferase reporter; inhibition, % at 8.6 µM; actives 0.7% (n = 370,000);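 active = inhibition above a per-plate cutoff, mean inhibition of test wells between control levels plus 3 SD, cut at about 38% in these data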;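 note: cells cotransfected with COUP-TFII expression vector driving the NGFI-A reporter; 0% = median of COUP-TF2 test wells and 100% = reporter-only cells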
NCOA3 inh: SRC3 coactivator transcriptional activity inhibitors, primary screen, cell-based, luminescence. HEK293 GAL4-SRC3 luciferase reporter. inhibition, % at 3.6 µM. Nuclear receptor coactivator 3 (Homo sapiens), Q9Y6Q9. AID 588352, 2011. actives 0.17% (n = 360,000);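 active = inhibition above a per-campaign cutoff, the mean of all compounds plus 3 SD, cut at about 60% in these data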;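 note: 0% = DMSO-treated cells and 100% = gossypol-treated cells at 36 µM; higher means less SRC3-driven luciferase light from the GAL4 reporter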
LRH-1 inv ag: LRH-1 (NR5A2) inverse agonists, primary screen, cell-based, luminescence, HEK293T, StAR-luciferase reporter | Nuclear receptor subfamily 5 group A member 2 (Homo sapiens), O00482 | LRH-1 transfected, 24 h | inhibition, % at 3.6 µM | actives 0.13% (n = 360,000) | AID 602396, 2012;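 active = inhibition above the mean inhibition of all tested compounds plus 3 SD, cut at about 73% in these data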;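 note: 0% = DMSO wells and 100% = reporter-only cells lacking LRH-1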
Gal4-VP16 ctr: Gal4-VP16 luciferase reporter inhibitors, counter-screen for COUP-TFII antagonist project, cell-based, luminescence, HEK293; shares compounds with NR2F2 inh; inhibition, % at 8.5 µM; actives 25% (n = 2,500); AID 687007, 2013; in the data active = inhibition above about 13%
COUP-TFII conf: NR2F2 transcriptional activity inhibitors, confirmation, cell-based, luciferase reporter, HEK293, triplicate; HEK293 NGFI-A luciferase reporter, luminescence; actives 45% (n = 2,500); shares compounds with NR2F2 inh; inhibition, % at 8.5 µM;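 active = mean inhibition over three repeats above a set limit taken from the earlier primary screen, cut at about 38% in these data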;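 note: 100% = cells given the luciferase reporter alone without the COUP-TF2 vector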
An asterisk follows results filed as active. Compounds with a hit are over-represented: about 1.2% of the library has one in this group of screens.

`Cc1cc(C(=O)CSc2nc(N)cc(=O)[nH]2)c(C)n1-c1ccc(OC(F)F)cc1` gave NCOA1 inh -9, NCOA2 inhibitor 12, Efflux pump mplx 0, NR2F2 inh 53*, NCOA3 inh 17, LRH-1 inv ag 24, Gal4-VP16 ctr -2 and COUP-TFII conf 54*.
`O=C(NN1C(=O)C2C3CCC(O3)C2C1=O)c1ccc(Cl)cc1` (centres undefined) gave NCOA1 inh -10, NCOA2 inhibitor -9, Efflux pump mplx 3, NR2F2 inh -3, NCOA3 inh 19 and LRH-1 inv ag 16.
Screening CC[n+]1c(C=C2C=C(C)OC(C)=C2)sc2ccccc21 returned NCOA1 inh 53, NCOA2 inhibitor -58, NR2F2 inh 77*, NCOA3 inh 68*, LRH-1 inv ag 76*, Gal4-VP16 ctr 12 and COUP-TFII conf 64*.
For Cc1c(CCC(=O)N[C@@H](CC(C)C)C(=O)O)c(=O)oc2cc3oc4c(c3cc12)CCCC4 the results were NCOA1 inh 6, NCOA2 inhibitor 45, Efflux pump mplx 0, NR2F2 inh 46*, NCOA3 inh 8, LRH-1 inv ag 6, Gal4-VP16 ctr 21* and COUP-TFII conf 26.
O=C(O)CC(SCC(=O)Nc1ccc(Cl)c(S(=O)(=O)N2CCOCC2)c1)C(=O)O (centres undefined) was read as NCOA1 inh 0, NCOA2 inhibitor 17, Efflux pump mplx 0, NR2F2 inh -7, NCOA3 inh 4 and LRH-1 inv ag 3.
CC(=O)Nc1sc2c(c1C(N)=O)CCC2 was read as NCOA1 inh 13, NCOA2 inhibitor 4, Efflux pump mplx 0, NR2F2 inh 11, NCOA3 inh 26 and LRH-1 inv ag 3.
`CN(C)c1ccc(/C=C/c2cccc[n+]2[O-])cc1` gave NCOA1 inh -77, NCOA2 inhibitor -63, Efflux pump mplx 0, NR2F2 inh -12, NCOA3 inh -89 and LRH-1 inv ag -110.
Screening COc1ccc2c(c1)[nH]c1c(N3CCN(Cc4ccc5c(c4)OCO5)CC3)ncnc12 returned NCOA1 inh 6, NCOA2 inhibitor 8, Efflux pump mplx 0, NR2F2 inh 46*, NCOA3 inh 24, LRH-1 inv ag 51, Gal4-VP16 ctr 10 and COUP-TFII conf 65*.
`Fc1ccc(CC2CCN(c3ncnc4sccc34)CC2)cc1` gave NR2F2 inh 74*, Gal4-VP16 ctr 0 and COUP-TFII conf 54*.
For Cc1ccc2c(c1)sc(-c1ccc(N(C)C)cc1)[n+]2C the results were NCOA1 inh -30, NCOA2 inhibitor -20, Efflux pump mplx 0, NR2F2 inh 58*, NCOA3 inh -55, LRH-1 inv ag 16, Gal4-VP16 ctr -25 and COUP-TFII conf 53*.
Cc1ccc(C(=O)c2cccc(N)c2)cc1C was read as NCOA1 inh 27, NCOA2 inhibitor 80*, Efflux pump mplx 0, NR2F2 inh 72*, NCOA3 inh 32, LRH-1 inv ag 23, Gal4-VP16 ctr 62* and COUP-TFII conf 41*.
`O=C(c1cc2c(s1)-c1ccccc1S(=O)(=O)C2)N1CCN(Cc2ccccc2)CC1` gave NCOA1 inh 1, NCOA2 inhibitor 20, Efflux pump mplx 0, NR2F2 inh 39*, NCOA3 inh -2, LRH-1 inv ag 14, Gal4-VP16 ctr -14 and COUP-TFII conf 26.
Screening CCS(=O)(=O)N1CCN(S(=O)(=O)c2ccc(S(=O)(=O)NC3CC3)cc2)CC1 returned NCOA1 inh 11, NCOA2 inhibitor 7, Efflux pump mplx 0, NR2F2 inh 10, NCOA3 inh 5 and LRH-1 inv ag -40.
Cc1cc(C)cc(OCC(O)CN2CCC(CN3C(=O)c4cccc5cccc(c45)C3=O)CC2)c1 (centres undefined) was read as NCOA1 inh -9, NCOA2 inhibitor 31, Efflux pump mplx 0, NR2F2 inh 73*, NCOA3 inh 11, LRH-1 inv ag 6, Gal4-VP16 ctr 7 and COUP-TFII conf 40*.
`CCCOc1ccc(/C=N/Nc2cccc([N+](=O)[O-])c2)c(O)c1` gave NCOA1 inh -54, NCOA2 inhibitor -69, Efflux pump mplx 0, NR2F2 inh -35, NCOA3 inh -39 and LRH-1 inv ag -58.
`CCCOC(=O)c1ccc(OCC(O)Cn2c(C)nc3ccccc32)cc1` (centres undefined) gave NCOA1 inh 16, NCOA2 inhibitor 22, NR2F2 inh 39*, NCOA3 inh 10, LRH-1 inv ag 23, Gal4-VP16 ctr -43 and COUP-TFII conf 30.
`Cc1ccc(C(=O)N(CC(=O)NC2CCCC2)c2ccc3c(c2)OCCO3)s1` gave NCOA1 inh -14, NCOA2 inhibitor 17, Efflux pump mplx 0, NR2F2 inh 4, NCOA3 inh 8 and LRH-1 inv ag 9.
`COc1ccccc1NC(=O)C(C)OC(=O)c1cc2ccccc2[nH]1` (centres undefined) gave NCOA1 inh 7, NCOA2 inhibitor 39, Efflux pump mplx 0, NR2F2 inh 38*, NCOA3 inh 0, LRH-1 inv ag 30, Gal4-VP16 ctr 1 and COUP-TFII conf 42*.
For COc1ccc(S(=O)(=O)Nc2ccc(Cc3ccncc3)cc2)cc1OC the results were NCOA1 inh 7, NCOA2 inhibitor 22, Efflux pump mplx 0, NR2F2 inh 29, NCOA3 inh 20 and LRH-1 inv ag 6.
`Cc1ccc(C(=O)O/N=C(\N)c2ccccn2)cc1C` gave NCOA1 inh -34, NCOA2 inhibitor 42, Efflux pump mplx 0, NR2F2 inh 50*, NCOA3 inh -11, LRH-1 inv ag -11, Gal4-VP16 ctr -70 and COUP-TFII conf -1.
CN1C(=O)C2(C(C#N)=C(N)N(c3cc(Cl)cc(Cl)c3)C3=C2C(=O)CC(C)(C)C3)c2ccccc21 (centres undefined) was read as NCOA1 inh 22, NCOA2 inhibitor 24, Efflux pump mplx 0, NR2F2 inh 44*, NCOA3 inh 38, LRH-1 inv ag 14, Gal4-VP16 ctr -17 and COUP-TFII conf 30.
Screening COc1ccccc1NS(=O)(=O)c1ccc(C)c(NC(=O)c2ccc(S(=O)(=O)N3CCCCCC3)cc2)c1 returned NCOA1 inh 13, NCOA2 inhibitor 14, Efflux pump mplx 0, NR2F2 inh 41*, NCOA3 inh 26, LRH-1 inv ag -20, Gal4-VP16 ctr 2 and COUP-TFII conf 29.
